Source: PubChem (National Center for Advancing Translational Sciences (NCATS))
Giardia kill = Small Molecules that selectively kill Giardia lamblia: qHTS. Giardia lamblia trophozoite viability. activity change, % at 7.66 µM, hits read low. hit rate 0.15% among 340,000. AID 540267, 2011; in the data active = activity change below about -80%; inconclusive = between about -30% and that limit;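 note: parasites exposed to compound for two days anaerobically before the ATP read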
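Giardia trophozoites, 100 cells per well, were exposed to compounds for 48 hrs at 37 deg C under anaerobic conditions; viability was then read as ATP content by bioluminescence after 15-30 min at room temperature.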
A549 viability = Nrf2 qHTS screen for inhibitors: counterscreen for cytotoxicity; hit rate 0.16% among 390,000; A549 ARE-Fluc cells, CellTiter-Fluor viability, 18-24 h; AID 504648, 2011; Potency, µM (series often up to 46 µM), actives largely listed as inhibitors
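A549 ARE_Fluc cells in 5% FBS OPTI-MEM were exposed to compounds in concentration-response for 18-24 h at 37 deg C. Viability was read by CellTiter-Fluor fluorescence (Ex 405/Em 525) after 30 min, before the luciferase read.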
Nrf2 inh = Nrf2 qHTS screen for inhibitors; A549 ARE-Fluc reporter, luciferase luminescence, 18-24 h; Potency, µM (series often up to 46 µM), most hits filed as inhibitors; hit rate 2.1% among 360,000; AID 504444, 2011; note: nearly all actives have a fitted effect of over 60% in size
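Quantitative HTS in A549 cells stably bearing an antioxidant response element-firefly luciferase construct. Inhibition of Nrf2-driven transcription was scored by luminescence after 18-24 h of compound exposure at 37 °C.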
KB-3-1 cytotox = qHTS assay for MDR1-selective chemotherapeutics: Primary screen using the parental adenocarcinoma cell KB-3-1; KB-3-1 viability, CellTiter-Glo ATP luminescence, 72 h; Potency, µM (highest dose often 46.1 µM), most hits filed as cytotoxic; hit rate 1.4% among 400,000; AID 1347075, 2019; note: nearly all actives have a fitted effect of over 60% in size
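Using CellTiter-Glo luminescence, growth of non-resistant KB-3-1 adenocarcinoma cells is assessed 72 h after pin-tool compound addition at 37 °C. Normalized responses across the concentration series yield fitted curves.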
KB-V1 MDR tox = qHTS assay for MDR1-selective chemotherapeutics: Primary screen using the drug-selected MDR subline cells KB-V1; AID 1347076, 2019; hit rate 3.4% among 400,000; KB-V1 MDR cells viability, CellTiter-Glo, 72 h; Potency, µM (top dose mostly 46.1 µM), most hits filed as cytotoxic; note: nearly all actives have a fitted effect of over 60% in size
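KB-V1, DMEM (no phenol red) + 10% FBS; cpd pin-transferred, titration series; 72 h, 37 degrees C; CellTiter-Glo, luminescence. Data normalized, curve-fit.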
PI4K2A inh = qHTS for small molecular inhibitors of PI4K2A; purified PI4K2A, ADP-Glo luminescence, 1 h; stronger effect = lower value; activity change, negative = inhibition, % at 76.9 µM; hit rate 0.13% among 420,000; AID 1346378, 2018; in the data active = activity change below about -50%; inconclusive = mostly about -30% to -49%
Target sequence (Q9BTU6 whole entry, looked up): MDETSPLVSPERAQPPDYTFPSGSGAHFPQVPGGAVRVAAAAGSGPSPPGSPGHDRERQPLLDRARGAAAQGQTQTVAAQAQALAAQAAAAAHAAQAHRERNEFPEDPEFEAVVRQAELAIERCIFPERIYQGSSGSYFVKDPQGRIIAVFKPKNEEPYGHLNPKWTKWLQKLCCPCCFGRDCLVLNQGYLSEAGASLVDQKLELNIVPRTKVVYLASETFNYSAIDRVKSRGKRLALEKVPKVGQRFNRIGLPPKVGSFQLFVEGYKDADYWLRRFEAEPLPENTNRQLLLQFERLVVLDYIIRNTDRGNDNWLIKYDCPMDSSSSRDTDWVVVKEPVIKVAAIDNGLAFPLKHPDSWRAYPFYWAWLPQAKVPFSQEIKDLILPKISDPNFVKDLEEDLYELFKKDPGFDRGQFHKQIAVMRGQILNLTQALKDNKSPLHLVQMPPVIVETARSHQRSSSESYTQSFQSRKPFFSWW
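Compounds are screened against recombinant PI4K2A using PI as substrate and ATP, the latter dispensed at 300 microM. Reactions run one hour at ambient temperature before ADP-Glo detection; full inhibition defined by wells lacking enzyme.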
Numbers stand for hits; – = inactive; ? = inconclusive; · = no result shown; ! = a repeat was not active. Most compounds without a hit are left out; they make up all but 5.7% or so of the library. Unless noted, calls come from the whole dose curve; as a rule, active = well fitted curve in the direction sought with a large enough effect; inconclusive = small, poorly fitted or top-dose-only effect, or another doubt; inactive = no such curve, though single readings can be large; an effect the other way counts as inactive or inconclusive.

SMILES | Giardia kill | A549 viability | Nrf2 inh | KB-3-1 cytotox | KB-V1 MDR tox | PI4K2A inh
COc1ccc(CNC(=O)c2cc3c(=O)oc4ccc(C)cc4c3s2)c(OC)c1 | · | – | – | – | ? | –
Cc1ccc(S(=O)(=O)N(C)CC(=O)Nc2nc3ccccc3s2)cc1 | – | – | – | – | – | –
O=C(NCCc1ccc(Cl)cc1)c1cnccn1 | – | – | – | – | ? | –
Cc1ccc(Cl)cc1Nc1nc(-c2sc(NC(=O)C(C)(C)C)nc2C)cs1 | – | – | 12µM | ? | – | –
Cc1cc(C)c(S(=O)(=O)NCCc2cc3ccc(C)cc3[nH]c2=O)c(C)c1 | · | – | – | – | – | –
COc1ccc2ccccc2c1CNCCCN1CCOCC1 | – | – | ? | – | – | –
COCCNC(=S)NC(=O)CC12CC3CC(CC(C3)C1)C2 | – | – | – | – | 16µM | –
CC(=O)N/C(=C\c1ccccc1)C(=O)OCC(=O)N(C)C1CCCCC1 | – | – | – | – | 16.4µM | –
Cn1ncc2c(NCc3ccco3)ncnc21 | · | · | · | – | – | ·
Cc1ccc(S(=O)(=O)N(CC(=O)NC2CCCCCC2)c2ccccc2F)cc1 | – | – | – | – | – | –
COc1ccccc1NS(=O)(=O)c1cc(NC(=O)c2ccc(Cl)nc2)ccc1Cl | – | ? | 23µM | ? | 8.2µM | –
O=C(Nc1ccc(OC(F)(F)F)cc1)Nc1cccc([N+](=O)[O-])c1 | – | ? | 21µM | 12µM | 16µM | –
Cc1nn(C(C)C(=O)N2CCN(c3ccc(Cl)cc3)CC2)c(=O)c2cc3occc3n12 (stereo not drawn) | · | – | 21µM | ? | – | –
COc1ccc(N(Cc2cc3ccccc3[nH]c2=O)S(C)(=O)=O)cc1 | – | – | – | – | 16.4µM | –
O=C(NCCc1c[nH]c2ccccc12)OCc1cn(-c2ccc(F)cc2F)nn1 | · | · | · | · | · | –
c1ccc(-c2cn3nc4c(nc3n2)CCCC4)cc1 | ? | ? | ? | ? | ? | -52
CCn1cc(-c2cc(C(=O)O)c3ccccc3n2)cn1 | ? | – | 18µM | ? | ? | –
CN1C2=N[C@@H](c3ccccc3)CC(=O)N2/C(=C\c2ccccc2)[C@H]1c1ccccc1 | · | · | · | · | · | –
CCSC1=C(C#N)C(c2cccs2)C(C(=O)OC)=C(C)N1 (stereo not drawn) | – | ? | 23.1µM | – | 20.6µM | –
COc1ccc(S(=O)(=O)Nc2cc([N+](=O)[O-])ccc2OC)cc1 | – | – | – | ? | 18µM | –
O=C(Nc1ccccc1)OCCN1CCCC12CCC(c1ccccc1)CC2 (stereo not drawn) | · | · | · | · | · | –
CN(C(=O)c1ccc2c(c1)N(Cc1cccc(Cl)c1)C(=O)c1ccccc1S2(=O)=O)C1CCCCC1 | · | – | · | · | · | –
COc1cc(C(=O)N2CCN(c3cccc(C(F)(F)F)c3)CC2)ccc1OCC(=O)N1CCOCC1 | – | – | – | – | 18.4µM | –
CC12CCC(C(=O)Nc3cccc(Cl)c3)(C(Br)C1=O)C2(C)C (stereo not drawn) | – | – | – | ? | 15µM | –
C=CCn1c(COc2ccccc2)nnc1SCC(=O)c1ccc(OC)cc1 | · | · | · | · | · | –
SMILES | Giardia kill | A549 viability | Nrf2 inh | KB-3-1 cytotox | KB-V1 MDR tox | PI4K2A inh
C=C[C@H]1CN2CC[C@@H]1C[C@@H]2[C@@H](O)c1ccnc2ccc(OC)cc12 | · | · | · | · | · | –
Cc1cccc(CN[C@@H]2CC[C@@]34CCCN3C(=O)CCC[C@H]4C2)c1 | · | · | · | · | · | –
COc1ccc(NC(=O)C(c2ccccn2)N(C(C)=O)c2ccc(C)cc2)cc1 (stereo not drawn) | – | – | – | – | 18µM | –
COc1cc2c(cc1OC)C(C)N(C(=O)c1ccc(Br)o1)CC2 (stereo not drawn) | – | – | ? | 21µM | 13µM | –
COc1cc(-c2noc(C)c2C#Cc2ccccn2)cc(OC)c1OC | – | – | – | 0.58µM! | 1.3µM! | –
COc1ccc2ccccc2c1C=Nn1c(-c2n[nH]c3c2CCC3)n[nH]c1=S | · | · | · | · | · | –
